Source: PubChem
Sampled rows, rich in hits. Any-hit rate of the full collection: about 12%.
ALDH1A1 block = inhibitors of human aldehyde dehydrogenase 1A1 | Potency, µM (doses to about 75.3 µM), without a hit: at the highest dose activity, negative = inhibition, hits mostly inhibitors | hit rate 7.3% among 220,000 | Purified ALDH1A1, NADH fluorescence, propionaldehyde substrate | AID 1030 | P00352; active = well fitted inhibition curve with a large enough effect, not every such curve was filed as active; inconclusive = small, poorly fitted or top-dose-only effect, or another doubt; inactive = no such curve, though single readings can be large or run the other way;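 also: plate controls were no enzyme wells and a reference inhibitor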
PLK1 PBD inh = inhibitors of human PLK1 polo-box domain binding | Plk1 PBD binding of FITC phosphopeptide, fluorescence polarization | hit rate 2.8% among 360,000 | Potency, µM, for the others: max response, negative = inhibition, actives largely listed as inhibitors | P53350; also: series mostly up to about 57 µM; nearly all actives have a fitted effect of over 65% in size
Sfp inh = Sfp phosphopantetheinyl transferase inhibition | Biochemical Sfp PPTase activity, qHTS | Potency, µM, for the others: largest response in the series, negative = inhibition, hits mostly inhibitors | hit rate 3.5% among 310,000;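 also: the enzyme is Sfp with the accession as filed and its product quenches rhodamine fluorescence; 0% = enzyme reaction without inhibitor and -100% = no enzyme wells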
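Step 1, compound plus 15 nM Sfp-PPTase, 15 min, room temperature. Step 2, add rhodamine-CoA (5 uM) and BHQ-2-YbbR (12.5 uM). Step 3, read 525/598 nm fluorescence at 0 and 30 min.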
Gal4-VP16 FLuc = inhibits Gal4-VP16 luciferase reporter, ROR gamma counter-screen; Drosophila S2 Gal4-VP16 UAS-luciferase, luminescence, 20 h; Potency, µM (highest dose often 53.6 µM), without a hit: top-dose activity, negative = inhibition, actives largely listed as inhibitors; hit rate 3.5% among 310,000;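 also: Gal4-VP16 expression switched on by copper sulfate through the metallothionein promoter; nearly all actives have a fitted effect of over 50% in size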
RORgamma inh = inhibitors of mouse ROR gamma transcriptional activity; P51450; hit rate 5.4% among 310,000; Potency, µM (highest dose often 53.6 µM), inactives show at the top dose activity change, negative = inhibition, hits mostly inhibitors; Drosophila S2 Gal4-RORgamma UAS-luciferase reporter, 20 h; also: nearly all actives have a fitted effect of over 60% in size
Target sequence (P51450 whole entry, looked up, the tested form may be a part): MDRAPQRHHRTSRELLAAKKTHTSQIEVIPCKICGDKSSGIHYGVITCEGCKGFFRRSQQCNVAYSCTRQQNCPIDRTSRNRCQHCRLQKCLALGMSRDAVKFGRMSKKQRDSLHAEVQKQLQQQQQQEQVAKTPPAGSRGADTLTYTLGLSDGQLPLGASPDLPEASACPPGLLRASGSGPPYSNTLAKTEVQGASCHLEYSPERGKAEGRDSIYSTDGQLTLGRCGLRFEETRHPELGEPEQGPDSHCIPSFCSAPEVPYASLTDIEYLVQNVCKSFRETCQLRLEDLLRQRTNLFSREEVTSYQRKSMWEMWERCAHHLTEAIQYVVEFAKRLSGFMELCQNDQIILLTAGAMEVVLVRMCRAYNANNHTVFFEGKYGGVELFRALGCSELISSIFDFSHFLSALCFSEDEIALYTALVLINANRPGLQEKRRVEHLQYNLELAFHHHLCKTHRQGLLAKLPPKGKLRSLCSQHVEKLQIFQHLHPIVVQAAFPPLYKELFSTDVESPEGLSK
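Drosophila S2 cells stably expressing Gal4-DBD/mouse RORγ fusion under metallothionein promoter plus UAS-luciferase; compound 1 h, then 700 uM CuSO4 induction for 20 h at ambient temperature; inhibition read as reduced luminescence.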
Active calls of the source: *; ? = inconclusive; / = no result given; [ ] = dose if it differs, or a comment. Unless noted, calls follow the shape of the dose curve; as a rule, active = well fitted curve in the direction sought with a large enough effect; inconclusive = small, poorly fitted or top-dose-only effect, or another doubt; inactive = no such curve, though single readings can be large; an effect the other way counts as inactive or inconclusive. Unless noted, % is scaled to controls: 0 for no effect and ±100 for the full control effect; potency is read from the fitted curve at half-maximal effect.

SMILES | ALDH1A1 block | PLK1 PBD inh | Sfp inh | Gal4-VP16 FLuc | RORgamma inh
Oc1ccc(O)c2c1C1c3ccccc3C2c2ccccc21 | / | / | 50µM* | 20µM* | 7.9µM*
OC[C@@H]1CN(Cc2ccc3c(c2)OCO3)C[C@H](n2cnc3c(NC4CCC4)ncnc32)O1 | / | -1% | / | / | /
N#Cc1cnn2cc(-c3ncc(C(F)(F)F)cc3Cl)cnc12 | ? | -8% | 12% | -9% | 74%
Brc1ccc(N/N=C(/N=Nc2nn[nH]n2)c2ccccc2)cc1 | 14µM* | ? | -96% | -1% | ?
Nc1sc(-c2ccccc2)c(Cc2ccccc2)c1C(=O)O | 10µM* | ? | -8% | -4% | -1%
COC(=O)C1C2C=CC(C3CC23)C1C(=O)OCC(=O)c1ccc(OC)cc1 (stereo not drawn) | 6.3µM* | -12% | -2% | -20% | ?
COC(=O)Cc1c(C)nc2nc(-c3ccco3)[nH]n2c1=O | ? | -7% | 56µM* | -7% | -18%
CC(C)[C@@H](CC(=O)N[C@@H]1CCCC[C@H]1C(=O)N[C@H](CC(=O)N[C@@H](CCC(=O)O)CC(=O)O)Cc1ccccc1)NC(=O)C[C@H](Cc1ccccc1)NC(=O)[C@@H]1CCCC[C@H]1N | 13% | / | 17% | 2% | 34%
CC(=O)c1ccc(N2CCN(C(=S)Nc3cccc(F)c3)CC2)cc1 | -3% | -13% | -4% | -15% | 14µM*
O=C(Nc1ccccc1C(=O)NC(Cc1c[nH]c2ccccc12)C(=O)O)c1ccco1 (stereo not drawn) | -9% | -7% | 9% | -3% | 11%
CC(=O)N/N=C(\C)c1cccc(C(F)(F)F)c1 | 2% | 3% | 22% | 18% | -2%
CCOc1ccccc1N1CC(C(=O)Nc2cc(S(=O)(=O)N3CCOCC3)ccc2OC(C)C)CC1=O (stereo not drawn) | / | 0% | / | / | /
CN(C)CCC(=O)C(Cc1ccccc1)c1ccccc1 (stereo not drawn) | / | 4.7µM* | / | / | /
CC1CCCC(C)N1C(=O)COC(=O)c1cc([N+](=O)[O-])ccc1N1CCOCC1 (stereo not drawn) | / | -6% | / | / | /
O=C(c1ccco1)N1CCC2(CC1)CN(c1cccc(-c3ccccc3)c1)C2 | ? | / | ? | -29% | 14%
CCCOC(=O)CN1C(=O)c2ccccc2C1=O | 22µM* | -5% | -2% | -10% | -36%
O=C(N/N=C/C=C\c1ccccc1[N+](=O)[O-])c1cc(-c2ccccc2)nc2ccccc12 | ? | -11% | -2% | 2.8µM* | 1.6µM*
CC1(c2ccccc2)NC(=O)N(NC(=O)COC(=O)c2cc(Br)ccc2O)C1=O (stereo not drawn) | / | -5% | / | / | /
O=S1(=O)CC(NCc2ccccc2)C(Nc2ccccc2)C1 (stereo not drawn) | -2% | -2% | -4% | -1% | -14%
O=C(NC1=NCCS1)C1CC2CCC1C2 (stereo not drawn) | -4% | -3% | -12% | -3% | ?
CC1CN(Cc2ccccc2)C(=O)N(c2ccccc2)C1=O (stereo not drawn) | / | -5% | / | / | /
Clc1ccc2c(NCc3cccs3)ncnc2c1 | / | 1% | 4% | ? | 34%
O=C(O)c1cc(N/N=C/c2ccncc2)ccc1Cl | / | ? | 10% | -6% | -41%
COc1ccc(/C=N/Nc2cc(C)nc3ccc(Br)cc23)cc1 | / | -2% | 56µM* | ? | 13µM*
COc1ccc(CCNC(=O)C2CCN(C(=O)c3ccc(Br)cc3)CC2)cc1 | / | 27µM* | 23% | 4% | 35%
SMILES | ALDH1A1 block | PLK1 PBD inh | Sfp inh | Gal4-VP16 FLuc | RORgamma inh
COc1ccc(C(=O)CSc2nn3c(=O)c(C(C)(C)C)nnc3s2)cc1 | 0.4µM* | -8% | -17% | -1% | ?
S=C1NC2=C(C(c3ccc(Br)cc3)N1)N1CCC2CC1 (stereo not drawn) | 2% | -19% | 9% | -7% | 8.9µM*
COc1ccc(Cc2c(C3CCCCC3)nc3cc(C)c(Br)c(C)n23)c(C)c1 | / | 4% | / | / | /
O=C(c1ccc(-c2cccc(Cl)c2)o1)N1CCN(c2ccc([N+](=O)[O-])cc2)CC1 | ? | 27µM* | -23% | 5% | 1%
N#CC(Nc1ccccc1)c1ccccc1OCc1ccccc1 (stereo not drawn) | 18µM* | -4% | 0% | -2% | 15%
Cc1ccc(NC(=S)N2CCN(S(C)(=O)=O)CC2)cc1Cl | / | -10% | 17% | -3% | 14%
O=C(COC(=O)CCc1nc2ccccc2c(=O)[nH]1)Nc1ccccc1 | / | -15% | / | / | /
CCOC(=O)C(=O)Nc1nccs1 | 18% | -5% | -1% | 3% | -12%
CO[C@H](C(=O)[C@@H](O)[C@@H](C)O)C1Cc2cc3cc(O[C@H]4C[C@@H](O[C@H]5C[C@@H](O)[C@H](O)[C@@H](C)O5)[C@@H](O)[C@@H](C)O4)c(C)c(O)c3c(O)c2C(=O)[C@H]1O[C@H]1C[C@@H](O[C@H]2C[C@@H](O[C@H]3C[C@](C)(O)[C@H](O)[C@@H](C)O3)[C@H](O)[C@@H](C)O2)[C@H](O)[C@@H](C)O1 (stereo partly drawn) | / | / | 6% | 0.5µM* | 0.63µM*
CCOC(=O)c1nnc(-c2ccc(C)cc2)nc1Oc1ccc(Cl)cc1Cl | -6% | -15% | 3% | ? | -27%
O=c1c(-c2cccs2)nc2cncnc2n1-c1ccccc1 | ? | / | 8% | 8% | 10%
O=C(c1ccc(-c2ccc([N+](=O)[O-])cc2)o1)N1CCCCCCC1 | / | 24µM* | / | / | /
COCCNC(=O)C1CCCN(C(=O)c2cccnc2Oc2ccccc2)CC1 (stereo not drawn) | / | -1% | / | / | /
COc1ccccc1OCCn1c(=S)[nH]c2ccccc21 | / | ? | -13% | 10µM* | 10µM*
COc1ccc(-c2cc3nc4n(c(=O)c3s2)CCCCC4)cc1 | ? | 2% | 4% | -18% | -11%
CCOC(=O)[C@]1(C(NC(=O)OC)c2cccc(F)c2)CCCC1=O (stereo partly drawn) | 15%[13.5 µM] | / | 12% | -7%[10 µM] | 2%[10 µM]
CSCC[C@H](NC(=O)[C@H](CC(C)C)NC(=O)[C@H](Cc1c[nH]c2ccccc12)NC(=O)[C@H](CCC(N)=O)NC(=O)[C@@H](NC(=O)[C@H](Cc1ccccc1)NC(=O)[C@H](CC(=O)O)NC(=O)[C@H](CCC(N)=O)NC(=O)[C@H](C)NC(=O)[C@H](CCCNC(=N)N)NC(=O)[C@H](CCCNC(=N)N)NC(=O)[C@H](CO)NC(=O)[C@H](CC(=O)O)NC(=O)[C@H](CC(C)C)NC(=O)[C@H](Cc1ccc(O)cc1)NC(=O)[C@H](CCCCN)NC(=O)[C@H](CO)NC(=O)[C@H](Cc1ccc(O)cc1)NC(=O)[C@H](CC(=O)O)NC(=O)[C@H](CO)NC(=O)[C@@H](NC(=O)[C@H](Cc1ccccc1)NC(=O)[C@@H](NC(=O)CNC(=O)[C@H](CCC(N)=O)NC(=O)[C@H](CO)NC(=O)[C@@H](N)Cc1cnc[nH]1)[C@@H](C)O)[C@@H](C)O)C(C)C)C(=O)N[C@@H](CC(N)=O)C(=O)N[C@H](C(=O)O)[C@@H](C)O | / | / | 8% | -7% | -20%
Clc1ccc(-c2nnc(CSc3nnc(-c4cccs4)n3Cc3ccccc3)o2)cc1 | -3% | -14% | -2% | 18µM* | ?
CCC(=O)Nc1cccc(NC(=S)NC(=O)c2ccc(Cl)cc2Cl)c1 | -15% | -14% | 14% | ? | ?
COc1cccc(C(=O)Oc2cc3c4c(c2)C(C)=CC(C)(C)N4C(=O)C3=O)c1 | 8.9µM* | ? | 6% | ? | ?
COc1cccc([C@H](O)Cn2cc(-c3cccc(CON=C(C)C)c3)nn2)c1 | -4%[13.5 µM] | / | 14% | -5%[10 µM] | -4%[10 µM]
O=C(C1=C(O)C(=O)N(CC2CCCO2)C1c1ccc(Cl)cc1Cl)c1ccco1 (stereo not drawn) | / | -11% | -12% | -6% | 31%
Cc1cnn(C(=S)NCCc2ccccc2)c1 | ? | -8% | -5% | ? | 14µM*
